GC-A act: GC-A stimulated cGMP production enhancers – HEK293 GC-A cells, cGMP TR-FRET, EC30 ANP, primary screen | Atrial natriuretic peptide receptor 1 (Homo sapiens), P16066 | 0% at EC30 ANP, 100% saturating ANP | activation, % at 10 µM | 370,000 tested, 0.14% active | AID 1671463, 2021; in the data active = activation above about 40%
GC-B act: human GC-B receptor activators, primary screen, HEK293 GC-B cells, cGMP TR-FRET, EC30 CNP; Atrial natriuretic peptide receptor 2 (Homo sapiens), P20594; 0% at EC30 CNP, 100% saturating CNP; activation, % at 10 µM; 370,000 tested, 0.11% active; AID 1920062, 2024;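 active = activation at 10 µM reaching about 35% in either raw or pattern-adjusted values, limit read from the data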
CaV13 ICDI inh: Primary screen for inhibitors of IQ motif and Ca2+-dependent inactivation inhibitor domain binding in CACNA1D, Förster resonance energy transfer in living cells, … | HEK cells, CFP/YFP FRET ICDI-IQ, plate reader, 10 min; percent FRET-ratio fall versus neutral wells | inhibition, % at 12.3 µM | 340,000 tested, 0.098% active | AID 743397;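 active = mean replicate inhibition of at least 30% and at least 1% of replicates passing that level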;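 also: 0% = median of the neutral control wells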
Rin1 Abl inh: inhibitors of Rin1-Abl protein binding, primary screen, biochemical, TR-FRET. Tyrosine-protein kinase ABL1 (Homo sapiens) + Ras and Rab interactor 1 (Homo sapiens), …. inhibition, % at 7.35 µM. 360,000 tested, 0.4% active. AID 588664, 2011; in the data active = inhibition above about 5%, passing the limit was not always enough
Rin1 Abl conf: Rin1-Abl binding inhibitor retest, confirmation, biochemical, TR-FRET; shares compounds with Rin1 Abl inh; purified proteins; inhibition, % at 7.35 µM; 1,300 tested, 49% active
GFP quench-1: GFP fluorescence inhibitors and quenchers, artefact control for Rin1-Abl interaction inhibitor project, biochemical; shares compounds with Rin1 Abl inh; inhibitors/quenchers counterscreen; inhibition, % at 6.75 µM; 1,300 tested, 8.5% active;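 also: ABL1-eGFP fusion protein alone without its partner RIN1-SBP; 0% = protein with vehicle and 100% = wells lacking protein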
GFP quench dose: GFP fluorescence inhibitors and quenchers, dose response, artefact control for Rin1-Abl interaction inhibitor project, biochemical. GFP fluorescence interference/quenching counterscreen. shares compounds with Rin1 Abl inh. 230 tested, under 10 active. IC50, µM; call rule not given here;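 also: ABL1-eGFP fusion protein alone without its RIN1 binding partner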
GFP quench-2: GFP fluorescence inhibitors and quenchers, late-stage follow-up, artefact control for Rin1-Abl interaction inhibitor project, biochemical, dose response; shares compounds with Rin1 Abl inh; GFP fluorescence quenching counterscreen; IC50, µM; 25 tested, under 10 active; AID 602397, 2012; call rule not given here
An asterisk follows results filed as active; / = not tested or not shown. A selection: hits, their analogues and other compounds. The true share with any hit is near 0.67%. Rule as the data show it, unless noted: active = inhibition above about 6.5%; inactive = the rest.

SMILES	GC-A act	GC-B act	CaV13 ICDI inh	Rin1 Abl inh	Rin1 Abl conf	GFP quench-1	others
CN(Cc1ccccc1)S(=O)(=O)c1ccc(Cl)c(C(=O)N2CCC2)c1	1	1	-2	22*	17*	0	GFP quench dose=>67
COc1cccc(C(=O)n2ccc3ccc(-c4ccc5ccn(C(=O)c6cccc(OC)c6)c5c4)cc32)c1	-1	3	/	/	/	/
CN(C(=O)c1ccc(NC(=O)Cc2ccc(NC(=O)C3CCCN(C(=O)C4CCCC4)C3)cc2)cc1)C1CC1 (stereo not drawn)	-1	5	-5	13*	19*	2
O=C(CC1SCCNC1=O)Nc1cccc(Cl)c1 (stereo not drawn)	2	0	/	9.6*	19*	0	GFP quench dose=>68
Cc1cc(=O)oc2cc(OCC3CC(c4ccccc4)=NO3)ccc12 (stereo not drawn)	-5	-9	-6	11*	-5	-2
FC(F)(F)c1cnc(NNC(=S)Nc2ccccc2Cl)c(Cl)c1	-4	3	-3	5.7*	-1	0
O=C(CC1SCCNC1=O)Nc1cccc(C(F)(F)F)c1 (stereo not drawn)	2	1	-4	7.8*	4	0
CCc1ccccc1NC(=O)CC1SCCNC1=O (stereo not drawn)	-1	0	-6	6	/	/
Cc1ccc(CS/C(Nc2ccccc2C)=C(\C#N)C(=O)NCc2ccco2)c(C)c1	-5	4	-5	26*	1	2
Oc1ccc(/C=N/N(c2ccccc2)c2ccccc2)c(O)c1O	0	-5	-2	10*	6	4
COc1ccc(C(=O)N2CCNC(=O)C2CC(=O)Nc2cc(Cl)ccc2OC)cc1 (stereo not drawn)	-10	-5	-2	0	/	/
Cc1ccccc1N/C(SCc1ccc(Cl)cc1)=C(/C#N)C(=O)NCc1ccco1	-1	-9	-5	4	/	/
CN(Cc1ccccc1)S(=O)(=O)c1ccc(Cl)c(C(=O)N2CCC(C(N)=O)CC2)c1	-1	-3	-6	0	/	/
O=C(CCC1CCCN(C(=O)C2(c3ccccc3)CC2)C1)N1CCN(c2ccccn2)CC1 (stereo not drawn)	2	2	-5	10.0*	4	0
Oc1ccc(/C=N/N(c2ccccc2)c2ccccc2)cc1O	-5	-8	/	1	/	/
C[C@H](NC(=O)c1ncn2c1c(=O)[nH]c1ccc(Br)cc12)c1ccccc1	18	16	-6	7.9*	-22	0
O=S(=O)(Cc1ccccc1)N1CCN(c2ncccn2)CC1	2	-3	-3	7.2*	-1	0
CN(C(=O)c1ccc(NC(=O)Cc2ccc(NC(=O)C3CCN(C(=O)C4CCCC4)CC3)cc2)cc1)C1CCCC1	0	-1	-5	22*	27*	-1	GFP quench dose=>67
Cc1cccc(C(=O)N2CCCC(CCC(=O)N3CCN(c4ccccn4)CC3)C2)c1C (stereo not drawn)	2	-1	-7	12*	4	0
Cc1cccc(NC(=S)NNc2ncc(C(F)(F)F)cc2Cl)c1	-1	-2	-4	-3	/	/
O=C(Cc1ccc(NC(=O)C2CCN(C(=O)C3CCCCC3)CC2)cc1)Nc1ccc(C(=O)N2CCOCC2)cc1	0	-2	-4	39*	44*	0	GFP quench dose=>68;GFP quench-2=>68
COc1ccc(OC)c(NC(=O)CC2C(=O)NCCN2C(=O)Nc2cccc(Cl)c2)c1 (stereo not drawn)	3	-1	-4	9.2*	13*	1
